Out of some 350,000 compounds screened, about 2,100 (0.6%) were called active. The sample holds actives, similar compounds and a random draw of the others, so the mix is not that of the screen.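 Rule for the calls: active = inhibition of the ligand-induced calcium signal above about 50% at the single tested concentration (limit read from the data); inactive = the rest.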
Assay: antagonists of CRF-BP/CRF-R2 complex, primary screen, cell-based, HEK293, calcium dye fluorescence, uHTS (AID 588475)
Details: CRF-induced calcium fluorescence, at 11.8 µM, stronger effect = higher value

| SMILES | inhibition |
| --- | --- |
| O=S(=O)(CCc1nc2ccccc2o1)c1ccc(Cl)cc1 | -6.01% (inactive) |
| CC(C)(C)NC(=O)CN1CCC(NC(=O)C23CC4CC(CC(C4)C2)C3)CC1 | -2.97% (inactive) |
| COc1ccc(/C=C/C(=O)Nc2c(C)nn(C)c2C)cc1COc1ccc(Br)cc1 | 60.5% (active) |
| O=C(N/N=C/c1cc(Br)c(O)c([N+](=O)[O-])c1)C(O)(c1ccccc1)c1ccccc1 | 4.64% (inactive) |
| O=C(COC(=O)c1ccc(O)cc1O)NC(=O)c1ccccc1 | -7.02% (inactive) |
| CCCCn1c(N)c(N(CC(C)C)C(=O)c2cccc(S(=O)(=O)N3CCN(C(C)=O)CC3)c2)c(=O)[nH]c1=O | 8.7% (inactive) |
| COc1ccc(Cl)cc1C(=O)OCC(=O)NCc1cccs1 | -4.93% (inactive) |
| COc1ccc(S(=O)(=O)N2CCOCC2)cc1NC(=O)COc1ccccc1 | 12.8% (inactive) |
| Cc1ccc(C)c(NC(=O)C(OC(=O)c2ccc(C)s2)c2ccccc2)c1 (stereo not drawn) | -6.3% (inactive) |
| COc1ccc(NC(=O)CSc2nnnn2-c2cccc(OC)c2)cc1 | 8.16% (inactive) |
| CC(=O)Oc1c(C(=O)c2nnc(C)o2)c(=O)n(Cc2ccccc2)c2ccccc12 | -18.6% (inactive) |
| CCCCCCNC(=O)O[C@]12C[C@@H](C(=O)OC)[C@@H](C(=O)OC)C[C@@]1(O)CN(S(=O)(=O)c1ccc(C)cc1)C2 | -0.13% (inactive) |
| CCCCn1c(N)c(N(CC(C)C)C(=O)CN(C)S(=O)(=O)c2ccc(F)cc2)c(=O)[nH]c1=O | -2.99% (inactive) |
| Cc1ccc(CNC(=O)c2cc(-c3ccccc3C)n(CC3CC(c4cccc([N+](=O)[O-])c4)=NO3)n2)cc1 (stereo not drawn) | 78.1% (active) |
| Cc1nc2c(-c3ccccc3)c(C)[nH]n2c(=O)c1Cl | 42.5% (inactive) |
| O=C(CSCC(=O)Nc1cccc([N+](=O)[O-])c1)Nc1ccccc1 | 54% (active) |
| COc1cccc(C(=O)N2CCCC(CCC(=O)NCc3ccc(F)c(F)c3)C2)c1 (stereo not drawn) | 50.4% (active) |
| Cc1ccc(OCC(=O)Nc2ccccc2C(=O)NC2CC2)cc1C | 0.16% (inactive) |
| CN(c1ccc(C(=O)NCCC2=CCCCC2)cc1)S(C)(=O)=O | 3.31% (inactive) |
| Cc1ccnc(N2CCCC(C(=O)NC3CC3)C2)n1 (stereo not drawn) | 50.4% (active) |

| SMILES | inhibition |
| --- | --- |
| CN(C)c1ccc(C=C2C(=O)OC3(CCCC3)OC2=O)cc1 | 66.8% (active) |
| O=C(COc1ccc(NC(=O)c2ccccc2[N+](=O)[O-])cc1)c1ccc(F)cc1 | 20.8% (inactive) |
| O=C(Nc1c2c(nn1-c1ccccc1)CS(=O)(=O)C2)C1CCCC1 | 7.96% (inactive) |
| CC(=O)NNC1=Nc2ccccc2N(C)C(C)C1 (stereo not drawn) | 19% (inactive) |
| CCOC(=O)C1=NNC2(c3ccc(Cl)cc3)C(=O)N(c3cc(C)cc(C)c3)C(=O)C12 (stereo not drawn) | 17.3% (inactive) |
| CCc1nn(CC(=O)N2CCN(c3cc(C)ccc3C)CC2)c(=O)c2cc3occc3n12 | 3.13% (inactive) |
| O=C(N/N=C/c1cccc2cccnc12)[C@H]1C[C@@H]1c1ccccc1 | -18.3% (inactive) |
| Cc1cccc(OC(C)C(=O)N2CCc3ccccc3C2)c1 (stereo not drawn) | 16.6% (inactive) |
| O=C(OC1CCCCC1=O)c1cccc(S(=O)(=O)NCc2ccccc2)c1 (stereo not drawn) | 12.8% (inactive) |
| [O-][N+]12CCCCC1CCCC2CO (stereo not drawn) | 8.6% (inactive) |
| COc1ccc(CCNC2=C(Cl)C(=O)N(Cc3ccccc3)C2=O)cc1OC | 54% (active) |
| CCCc1nc(SCC(=O)Nc2ccccc2OC)c2c(=O)n(C)c(=O)n(C)c2n1 | -6.56% (inactive) |
| COc1ccc(-c2ccc(CCC(=O)O)n2NC(=O)c2ccc(C(C)(C)C)cc2)cc1 | 7.59% (inactive) |
| CCCNS(=O)(=O)c1ccc(CCC(=O)N2CCCC2)cc1 | 0.99% (inactive) |
| O=S(=O)(NCc1ccc2c(c1)OCO2)c1cccc2nsnc12 | -14.6% (inactive) |
| O=C1c2cccc3c([N+](=O)[O-])ccc(c23)C(=O)N1CC1CCCO1 (stereo not drawn) | 87.2% (active) |
| O[C@H]1CN(Cc2cccs2)[C@@H](c2ccc(Cl)cc2)C[C@@H]1n1cc(C2CC2)nn1 | -16.1% (inactive) |
| CC1Cc2ccccc2N1C(=O)Cn1cnc2ccccc2c1=O (stereo not drawn) | 0.2% (inactive) |
| Cc1ccc(-n2cc3ccc([N+](=O)[O-])cc3n2)cc1 | -2.01% (inactive) |
| CCOC(=O)/C(C#N)=C\c1c(C)cc(C)c(COC(C)=O)c1C | 3.93% (inactive) |

| SMILES | inhibition |
| --- | --- |
| O=C(NNC(=O)c1ccccc1O)c1ccccc1O | 24.2% (inactive) |
| Cc1ccsc1/C=N/NC(=O)Cc1cc(=O)[nH][nH]1 | 14.1% (inactive) |
| O=C(O)c1cc([N+](=O)[O-])c(Nc2cccc3ccccc23)c([N+](=O)[O-])c1 | 42.1% (inactive) |
| COc1ccc(C)cc1NC(=O)CSc1ccc(Cl)cc1 | 5.69% (inactive) |
| Cc1cnc(C(=O)N2CCCC(N3CCN(c4ccccc4F)CC3)C2)cn1 (stereo not drawn) | 14.5% (inactive) |
| COc1ccc(CCNC(=O)c2nnc(CS(=O)(=O)c3ccccc3)o2)cc1OC | -36.1% (inactive) |
| Cc1ccccc1N1CCN(Cc2nc(Cc3ccccc3F)no2)CC1 | 10.3% (inactive) |
| FC(F)(F)Oc1ccc(NC(=S)NCc2ccccc2)cc1 | 44.6% (inactive) |
| O=C(/C(=N\O)n1cncn1)c1ccc(Br)cc1Br | 14.7% (inactive) |
| CC(=O)Nc1ccc(NC(=O)[C@@H](NC(=O)c2cccc(C)c2)C(C)C)cc1 | 4.4% (inactive) |
| Cc1cc(=O)n2nc(N3CCC(C(=O)Nc4c(F)c(F)c(F)c(F)c4F)CC3)sc2n1 | 88.8% (active) |
| O=C(Cc1cccs1)N(CC1CCCO1)C1(C(=O)NC2CCCCC2)CCCCC1 (stereo not drawn) | -14.9% (inactive) |
| CCCc1nc2c(C)cc(-c3nc4ccccc4n3C)cc2n1Cc1ccc(-c2ccccc2C(=O)O)cc1 | 17.1% (inactive) |
| COc1ccc(/C=C2\CCc3ccccc3C2=O)c(OC)c1OC | 89.8% (active) |
| Cc1ccccc1C(CC(=O)c1cccs1)C(C#N)C#N (stereo not drawn) | -24.6% (inactive) |
| N#CCc1c[nH]c2ccc([N+](=O)[O-])cc12 | 2.31% (inactive) |
| CCOP(=O)(OCC)C(Nc1ccc([N+](=O)[O-])cc1)c1ccc(Cl)cc1 (stereo not drawn) | 40.7% (inactive) |
| CCOC(=O)Cn1c2c(c(-c3ccccc3OC)cc1=O)CCCC2 | 57.5% (active) |

From PubChem BioAssay AID588475 (Sanford-Burnham Center for Chemical Genomics, 2011)
